In PubChem BioAssay one finds composite z-score and z-score data, which are given here for eight compounds.

Assay [1] deals with Wnt5a (protein binding on small-molecule microarray). The assay can be described thus: Wnt5a binders on small-molecule microarray, primary screen, biophysical, 635/667 nm fluorescence (AID 1142).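 Note: fluorescence read at 667 nm with signal to noise per printed feature.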 To be noted: 635 nm fluorescence, higher = more signal.
Assay [2] can be described thus: cell viability in Huh7 cells, primary screen, cytotoxicity control for HCV replication inhibitor project, CellTiter-Glo luminescence, basal, 48 h (AID 1143).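 Note: Huh7 hepatoma cells carrying a hepatitis C replication reporter with no stimulus; test concentration not given here.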 Particulars: Huh7 HCV replicon, CellTiter-Glo luminescence, 48 h, higher = more signal, called active from +8 up or from −8 down unless noted.
A short description of assay [3]: P. aeruginosa biofilm formation inhibitors, primary screen, PAO1 strain, BacTiter-Glo luminescence, LB-PBS (AID 1144). To be noted: 12 h, higher = more signal.
Assay [4] is described as follows: CREB reporter modulators without forskolin, primary screen, cell-based, PC12, CRE-LacZ reporter, unstimulated (AID 1145). To be noted: no forskolin, luminescence, 4.5 h; higher = more signal, called active from +8 up or from −8 down unless noted.
The nature of assay [5]: CREB reporter modulators under forskolin, primary screen, cell-based, PC12, CRE-LacZ reporter, forskolin-stimulated (AID 1146).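 Note: PC12 cells with 6xCRE LacZ reporter stimulated by forskolin 10 µM; beta-galactosidase reporter signal reflecting CREB driven transcription.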 Particulars: luminescence, 4.5 h; higher = more signal, called active from +8 up or from −8 down unless noted.
Assay [6] addresses Streptavidin (Streptomyces avidinii) (UniProt P22629). The assay can be described thus: streptavidin binders on small-molecule microarray, primary screen, artefact control for SMM compound annotation, biophysical, 635/667 nm fluorescence (AID 1147).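 Note: signal reflects streptavidin binding to arrayed compounds as a control protein.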 To be noted: streptavidin binding, higher = more signal.
A short description of assay [7]: small-molecule binders of probe aInhba, primary screen, biochemical, small-molecule microarray, 635/667 nm fluorescence (AID 1148).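 Note: score merges 667nm spot fluorescence with signal-to-noise for antibody binding to printed compounds.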 Particulars: higher = more signal; small-molecule microarray, probe aInhba, fluorescence unless noted.
Assay [8] has as its target Torsin-1A (Homo sapiens) (UniProt O14656). The assay can be described thus: torsin A binders from cell lysate, primary screen, small-molecule microarray, wild-type, 635/667 nm (AID 1149). Particulars: COS7 hTOR1A-WT lysate, 635 nm fluorescence, higher = more signal.
Assay [9] shares this target. Description: small-molecule binders of mutant TOR1A in lysate, primary screen, cell lysate, small-molecule microarray, COS7 lysate, 635/667 nm fluorescence (AID 1150).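 Note: score pools 667 nm emission and signal to noise measuring lysate protein binding.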 To be noted: COS7 hTOR1A mutant lysate, 635 nm fluorescence, higher = more signal.
Assay [10] relates to Sonic hedgehog protein (Shh). Description: small-molecule binders of Shh protein, primary screen, biochemical, small-molecule microarray, 635/667 nm fluorescence (AID 1151).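 Note: Shh protein binding to compounds spotted on small-molecule microarray slides; score combines spot fluorescence intensity with signal-to-noise across triplicate slides.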 Particulars: small-molecule microarray binding, 635 nm fluorescence; higher = more signal.
Assay [11] in a line: E. coli DRC41 culture turbidity changes, primary screen, E. coli filamentation inducer project, strain DRC41, OD650, 48 h (AID 1152).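 Note: E. coli MC1000 strain DRC41 lacking acrAB efflux pump and sulA.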 Particulars: E. coli DRC41 (acrAB sulA); higher = more signal, called active from +8 up or from −8 down unless noted.
Assay [12] in a line: small-molecule binders of probe aLefty1, primary screen, biochemical, small-molecule microarray, 635/667 nm fluorescence (AID 1153).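 Note: score merges spot fluorescence with signal-to-noise ratio from the scanned slide images.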 To be noted: higher = more signal; small-molecule microarray, probe aLefty1, fluorescence unless noted.
Assay [13] can be described thus: PSAC antagonists in infected red cells, primary screen, cell-based, P. falciparum Indochina, OD700, 1 h (AID 1154). To be noted: P. falciparum Indochina infected RBC osmotic lysis; higher = more signal, called active from +8 up or from −8 down unless noted.
Assay [14] in a line: PSAC antagonists in infected red cells, primary screen, cell-based, P. falciparum Indochina, OD700, 2 h (AID 1155).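 Note: lysis reports solute entry through the parasite surface anion channel PSAC; channel blockers reduce lysis of infected cells.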 To be noted: P. falciparum Indochina infected erythrocytes, osmotic lysis OD700; higher = more signal, called active from +8 up or from −8 down unless noted.
The nature of assay [15]: osmotic lysis modulators in infected erythrocytes, primary screen, PSAC antagonist project, cell-based, P. falciparum Indochina, OD700, 3 h (AID 1156). Particulars: higher = more signal, called active from +8 up or from −8 down unless noted.
Assay [16] is described as follows: PSAC antagonists in infected red cells, primary screen, cell-based, P. falciparum Indochina, OD700, 18 h (AID 1157). To be noted: P. falciparum Indochina infected erythrocytes, osmotic lysis OD700, 18 h; higher = more signal, called active from +8 up or from −8 down unless noted.
Assay [17] can be described thus: modulators of S6 phosphorylation in cells, primary screen, cell-based, A549, cytoblot, luminescence, serum-stimulated (AID 1158).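 Note: serum-stimulated A549 lung adenocarcinoma cells; signal is phosphorylated S6 detected by cytoblot immunostaining with HRP secondary.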 Particulars: A549 phospho-S6 cytoblot, 5 h, higher = more signal.
For assay [18], the target named is NADPH oxidase 2 (Homo sapiens) (UniProt P04839). Description: NOX2-dependent H2O2 signal modulators, primary screen, NOX inhibitor project, cell-based, HEK293-NOX2, PMA-stimulated, Amplex Red fluorescence (AID 1159). Note: test concentration not given here. Particulars: 45 min; higher = more signal, called active from +8 up or from −8 down unless noted.
The target of assay [19] is NADPH oxidase 4 (Homo sapiens) (UniProt Q9NPH5). The assay can be described thus: NOX4-dependent H2O2 signal modulators, primary screen, NOX inhibitor project, cell-based, HEK293-NOX4, tetracycline-induced, Amplex Red fluorescence (AID 1160). To be noted: 45 min; higher = more signal, called active from +8 up or from −8 down unless noted.
Assay [20] deals with NADPH oxidase 5 (Homo sapiens) (UniProt Q96PH1). Description: NOX5-dependent H2O2 signal modulators, primary screen, NOX inhibitor project, cell-based, HEK293-NOX5, Amplex Red fluorescence (AID 1161). Particulars: HEK293-NOX5, ionomycin, 45 min, higher = more signal.

Active and inactive are the calls of the source. Unless noted, the rule behind the calls is not given here.

Chain of NADPH oxidase 2 (Homo sapiens) (P04839 whole entry, looked up): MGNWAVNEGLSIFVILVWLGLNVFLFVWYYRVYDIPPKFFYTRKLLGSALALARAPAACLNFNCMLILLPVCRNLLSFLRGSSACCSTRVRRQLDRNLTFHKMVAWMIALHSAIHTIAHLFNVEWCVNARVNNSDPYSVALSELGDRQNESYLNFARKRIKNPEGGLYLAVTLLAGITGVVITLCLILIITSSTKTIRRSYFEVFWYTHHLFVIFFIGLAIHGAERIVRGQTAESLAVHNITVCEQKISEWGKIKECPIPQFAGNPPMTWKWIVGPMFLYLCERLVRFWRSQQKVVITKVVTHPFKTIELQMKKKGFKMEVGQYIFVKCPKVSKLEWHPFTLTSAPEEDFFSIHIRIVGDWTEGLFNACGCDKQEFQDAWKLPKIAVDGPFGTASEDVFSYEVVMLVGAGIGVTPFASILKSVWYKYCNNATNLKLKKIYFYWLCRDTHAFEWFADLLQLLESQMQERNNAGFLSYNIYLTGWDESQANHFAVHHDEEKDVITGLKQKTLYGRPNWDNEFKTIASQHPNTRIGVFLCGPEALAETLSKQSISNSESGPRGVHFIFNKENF
Chain of NADPH oxidase 5 (Homo sapiens) (Q96PH1 whole entry, looked up): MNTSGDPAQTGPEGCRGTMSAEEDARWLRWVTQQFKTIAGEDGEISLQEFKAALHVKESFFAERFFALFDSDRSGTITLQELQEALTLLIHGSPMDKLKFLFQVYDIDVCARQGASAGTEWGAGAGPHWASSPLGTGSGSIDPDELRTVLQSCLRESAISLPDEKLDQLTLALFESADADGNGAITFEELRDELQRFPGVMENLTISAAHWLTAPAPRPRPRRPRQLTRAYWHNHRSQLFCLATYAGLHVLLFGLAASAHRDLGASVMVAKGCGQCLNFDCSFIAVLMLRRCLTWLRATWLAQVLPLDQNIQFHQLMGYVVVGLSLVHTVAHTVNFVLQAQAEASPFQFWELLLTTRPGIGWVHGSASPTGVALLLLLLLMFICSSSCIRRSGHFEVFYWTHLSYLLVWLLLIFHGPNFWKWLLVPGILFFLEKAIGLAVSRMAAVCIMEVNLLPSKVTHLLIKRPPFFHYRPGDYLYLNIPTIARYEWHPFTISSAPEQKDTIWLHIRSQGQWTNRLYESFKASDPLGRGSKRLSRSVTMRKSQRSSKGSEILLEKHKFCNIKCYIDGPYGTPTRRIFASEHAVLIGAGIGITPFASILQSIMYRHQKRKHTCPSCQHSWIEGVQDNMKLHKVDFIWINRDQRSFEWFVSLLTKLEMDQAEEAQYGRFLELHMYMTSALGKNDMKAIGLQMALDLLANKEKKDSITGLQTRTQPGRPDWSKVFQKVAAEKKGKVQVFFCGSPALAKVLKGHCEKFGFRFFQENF
Chain of NADPH oxidase 4 (Homo sapiens) (Q9NPH5 whole entry, looked up): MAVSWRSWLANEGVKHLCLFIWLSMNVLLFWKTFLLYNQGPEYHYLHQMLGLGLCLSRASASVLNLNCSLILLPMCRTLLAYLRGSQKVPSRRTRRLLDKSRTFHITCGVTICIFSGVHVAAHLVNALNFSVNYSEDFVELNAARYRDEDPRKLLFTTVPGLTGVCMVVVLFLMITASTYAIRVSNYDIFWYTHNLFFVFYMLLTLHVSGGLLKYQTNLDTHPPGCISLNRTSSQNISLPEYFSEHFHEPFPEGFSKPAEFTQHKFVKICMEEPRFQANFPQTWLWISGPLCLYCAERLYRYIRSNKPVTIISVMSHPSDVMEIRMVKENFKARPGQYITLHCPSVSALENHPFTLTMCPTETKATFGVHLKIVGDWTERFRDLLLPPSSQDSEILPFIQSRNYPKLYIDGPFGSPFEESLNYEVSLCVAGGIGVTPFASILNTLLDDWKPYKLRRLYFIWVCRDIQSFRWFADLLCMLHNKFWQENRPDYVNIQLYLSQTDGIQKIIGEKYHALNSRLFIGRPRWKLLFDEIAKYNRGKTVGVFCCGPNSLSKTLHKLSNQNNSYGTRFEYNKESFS
Chain of Torsin-1A (Homo sapiens) (O14656 whole entry, looked up): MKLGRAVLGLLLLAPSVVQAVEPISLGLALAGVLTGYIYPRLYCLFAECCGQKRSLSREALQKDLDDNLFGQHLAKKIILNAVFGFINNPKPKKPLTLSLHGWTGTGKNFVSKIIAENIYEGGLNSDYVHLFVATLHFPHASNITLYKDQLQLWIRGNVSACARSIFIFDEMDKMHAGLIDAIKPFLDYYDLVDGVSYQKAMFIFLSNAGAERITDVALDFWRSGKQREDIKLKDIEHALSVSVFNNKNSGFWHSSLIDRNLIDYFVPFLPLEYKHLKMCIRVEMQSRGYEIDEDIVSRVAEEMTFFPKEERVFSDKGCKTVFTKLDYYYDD
Chain of Streptavidin (Streptomyces avidinii) (P22629 whole entry, looked up): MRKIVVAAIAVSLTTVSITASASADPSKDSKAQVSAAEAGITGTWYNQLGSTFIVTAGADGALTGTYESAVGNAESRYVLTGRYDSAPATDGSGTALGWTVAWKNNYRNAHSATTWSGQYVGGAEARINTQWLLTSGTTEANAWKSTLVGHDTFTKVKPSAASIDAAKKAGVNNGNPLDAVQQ

For the compound `CCCc1cc2c(n1Cc1ccc(C)cc1)C(C)C1CN(C(=O)c3ccccc3)C(C)(C(=O)OC)C21` (stereo not given), the composite z-score is 0.667 in [1]; 1.23 in assay [6]; 0.643 in assay [7]; 0.55 with Torsin-1A (Homo sapiens) [8]; 1.06 in the assay with Torsin-1A (Homo sapiens) [9]; -0.2 in [10]. In addition, the composite z-score in assay [12] is 1.33. For the same compound, the z-score in [2] is -2.69 (inactive); in assay [3], 0.426 (inactive); in assay [4], 1.53 (inactive); in assay [5], 1.57 (inactive); in [11] it was -0.692 (inactive); in assay [13] it was 1.5 (inactive). The z-score in assay [14] was -0.732 (inactive); in assay [15], 0.454 (inactive); in assay [16] it was -1.81 (inactive); in [17] it was 1.39; in assay [18], -0.714 (inactive); in assay [19], -0.757 (inactive). For the same compound, the z-score in [20] is -3.63.
Turning to `CCOC(=O)[C@H]1CC=C2C(=O)Oc3ccc(Br)cc3[C@@H]21`, the composite z-score in assay [1] is -0.707; in assay [6], 0.307; in assay [7], -0.128; with Torsin-1A (Homo sapiens) [8] it was 0.0083; with Torsin-1A (Homo sapiens) [9] it was 0.127; in [10] it was -0.968. The compound also registered a composite z-score in assay [12] of 0.035. The z-score in assay [2] was -0.87 (inactive); in assay [3], -0.301 (inactive); in assay [4], 0.0331 (inactive); in assay [5] it was 34.1 (active); in assay [11] it was -0.704 (inactive); in assay [13] it was 1.79 (inactive). Also, the z-score in assay [14] was 1.03 (inactive); in [15], -0.0107 (inactive); in assay [16], 0.756 (inactive); in assay [17], -0.747; in [18], -0.0356 (inactive); in assay [19] it was -1.75 (inactive). Moreover, the z-score in assay [20] is -0.445.
As to `COC(=O)[C@H]1[C@H](c2ccccc2)C(=O)[C@]2(O)c3ccccc3O[C@@]12c1ccccc1`, the composite z-score is 0.129 in assay [1]; 0.287 in assay [6]; -0.101 in assay [7]; 0.202 in the assay with Torsin-1A (Homo sapiens) [8]; 0.163 in the assay with Torsin-1A (Homo sapiens) [9]; 0.615 in assay [10]. The compound also displayed a composite z-score in assay [12] of -0.0523. Besides, the z-score in [2] is -0.962 (inactive); in assay [3], -1.45 (inactive); in assay [4] it was -0.161 (inactive); in assay [5] it was -0.474 (inactive); in assay [11] it was -0.474 (inactive); in [13], -0.446 (inactive). Besides, the z-score in assay [14] is -0.657 (inactive); in assay [15], 0.126 (inactive); in assay [16], -0.564 (inactive); in [17], 1.55; in assay [18], -0.181 (inactive); in [19], -1.55 (inactive). In addition, the z-score in [20] was -0.324.
Regarding `COc1cc2c(cc1O)C(C)N(C)CC2` (stereo not given), the composite z-score was -0.0967 in [1]; 0.0031 in [6]; -0.0468 in [7]; -0.638 with Torsin-1A (Homo sapiens) [8]; -0.744 with Torsin-1A (Homo sapiens) [9]; -0.12 in assay [10]. Also, the composite z-score in [12] amounted to 0.026. In addition, the z-score in assay [2] is 0.639 (inactive); in assay [3] it was 0.67 (inactive); in [4], 0.0655 (inactive); in [5] it was -0.497 (inactive); in assay [11], 1.01 (inactive); in assay [13], 0.726 (inactive). Also, the z-score is 0.0698 (inactive) in assay [14]; -0.306 (inactive) in assay [15]; 0.107 (inactive) in assay [16]; -0.0939 in assay [17]; -2.93 (inactive) in [18]; -1.92 (inactive) in assay [19]. The z-score in [20] is -2.86.
With `CCCC[C@@H]1C[C@H]1[C@@H](NP(=O)(c1ccccc1)c1ccccc1)c1ccc(Cl)cc1`, the composite z-score in assay [1] is 0.0234; in [6] it was 0.239; in assay [7], 0.157; with Torsin-1A (Homo sapiens) [8] it was -1.53; with Torsin-1A (Homo sapiens) [9] it was -0.202; in assay [10] it was -1.29. In [12], this compound gave a composite z-score of 0.337. Also, the z-score in [2] is -0.971 (inactive); in [3], -0.451 (inactive); in assay [4] it was -0.379 (inactive); in [5] it was -0.273 (inactive); in assay [11], -1.26 (inactive); in assay [13] it was 7.22 (inactive). Moreover, the z-score in assay [14] is 1.78 (inactive); in assay [15], 0.394 (inactive); in [16], 0.788 (inactive); in assay [17], -0.554; in assay [18] it was -1.87 (inactive); in [19] it was -1.56 (inactive). This compound came in with a z-score in assay [20] of 0.453.
As to `OCc1ccc(C2=CC(c3cccs3)N(Cc3cccc(OC(F)(F)F)c3)CC2)cc1` (stereo not given), the composite z-score is 0.136 in assay [1]; -0.0232 in assay [6]; -0.0719 in [7]; 0.761 in the assay with Torsin-1A (Homo sapiens) [8]; 1.16 in the assay with Torsin-1A (Homo sapiens) [9]; 1.05 in [10]. Moreover, the composite z-score in assay [12] was -0.148. Moreover, the z-score in [2] is -4.06 (inactive); in [3] it was 1.28 (inactive); in assay [4], 1.54 (inactive); in [5], -0.162 (inactive); in assay [11], -0.915 (inactive); in assay [13], 3.92 (inactive). Moreover, the z-score is 1.2 (inactive) in assay [14]; -0.18 (inactive) in assay [15]; 0.822 (inactive) in assay [16]; -0.0923 in assay [17]; 0.655 (inactive) in assay [18]; -0.666 (inactive) in [19]. In addition, the z-score in [20] is -1.38.
Consider `CCCc1cc2c(n1Cc1cccc(Cl)c1)C(C)C1CN(C(=O)c3ccccc3)C(C)(C(=O)OC)C21` (stereo not given), for which the composite z-score is 0.318 in assay [1]; 0.78 in [6]; 0.138 in assay [7]; -0.0514 with Torsin-1A (Homo sapiens) [8]; 1.27 in the assay with Torsin-1A (Homo sapiens) [9]; -0.083 in assay [10]. This compound also yielded a composite z-score in [12] of 0.235. Besides, the z-score in [2] was -2.78 (inactive); in [3], 0.00978 (inactive); in assay [4] it was 0.0041 (inactive); in assay [5] it was -1.1 (inactive); in assay [11], -1.69 (inactive); in assay [13], 2.02 (inactive). The z-score in [14] was 0.676 (inactive); in [15], 1.22 (inactive); in assay [16], 0.153 (inactive); in [17], -0.46; in [18] it was -1.21 (inactive); in assay [19] it was -2.3 (inactive). The compound further had a z-score in [20] of -2.42.
As to `CCOC(=O)[C@H]1CC=C2C(=O)Oc3ccccc3[C@@H]21`, the composite z-score was -0.652 in assay [1]; -0.521 in assay [6]; -0.0405 in assay [7]; -2.41 in the assay with Torsin-1A (Homo sapiens) [8]; -1.59 with Torsin-1A (Homo sapiens) [9]; -0.528 in [10]. The compound further returned a composite z-score in [12] of -0.106. For the same compound, the z-score is -1.22 (inactive) in assay [2]; -0.473 (inactive) in [3]; -0.228 (inactive) in [4]; 1.7 (inactive) in assay [5]; -0.59 (inactive) in assay [11]; 1.27 (inactive) in [13]. Further, the z-score in [14] was 0.804 (inactive); in [15], 0.458 (inactive); in [16], 0.708 (inactive); in [17] it was -0.395; in [18], 0.00603 (inactive); in [19], -0.285 (inactive). Besides, in assay [20], the z-score is -0.275.
